An excerpt weighted towards active compounds, which were near 3.4% of everything screened.
HSF1 inhib: HSF1 inhibitors in luciferase reporter cells, primary screen, cell-based, NIH3T3, luminescence; NIH3T3-HGL HSE-luciferase, MG132-induced, luminescence 8 h; stronger effect = lower value; activity change, negative = inhibition, % at 7.5 µM (by protocol); 0.77% of 300,000 active; AID 2098, 2009;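 active means more than half of replicate wells show activity change below -50%, luminescence cut by over half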;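 further: luciferase reports HSF-1 transcriptional activity via heat shock element; 0% = median of DMSO wells and -100% = zero luminescence signal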
PG9 binder: binders of HIV-1 gp120 antibody PG9, primary screen, biochemical, TR-FRET; inhibition, % at 6.7 µM; TR-FRET gp120-PG9 antibody binding; 0.43% of 360,000 active; HIV-1 gp120 / PG9 antibody interaction; in the data active means inhibition above about 8.5%
GAA850 FXN act: FXN promoter activators, primary screen, cell-based, luciferase luminescence, HEK293 lucGAA850. HEK293 lucGAA850 FXN promoter luciferase reporter, 24 h; percent of 10 µM SAHA response. activation, % at 6 µM. 0.56% of 360,000 active. AID 540364, 2011;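 active means activation above the average of all compounds screened plus 3 SD, cutoff fixed separately per campaign, cut at about 7.5% in these data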;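 further: 0% = DMSO wells and 100% = 10 µM SAHA wells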
SMARCA2 act: SMARCA2 (BRM) function activators, primary screen, cell-based, luminescence, high throughput. MG213 cells, MMTV-luciferase reporter, dexamethasone, overnight. activation, % at 9.1 µM. 1% of 370,000 active; in the data active means activation above about 7.8%;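 further: 0% = vehicle wells and 100% = reference activator wells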
AI-2 QS mod: Vibrio harveyi AI-2 quorum sensing modulators, primary screen, JMH597 strain, luminescence/OD600 ratio; Vibrio harveyi JMH597 AI-2 luminescence/OD600 ratio, 9 h; stronger effect = lower value; strain lacks LuxN and CqsS sensors; 0 = neutral-control median; activity change, % at 7.5 µM; 0.4% of 300,000 active; in the data active means activity change below about -75%, passing the limit was not always enough;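 further: luminescence divided by OD600 gain over 9 h not by final OD600 alone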
HSP90 inh: HSP90 inhibitors, primary screen, cell lysate, luminescence | inhibition, % at 5.6 µM | 0.91% of 290,000 active | Heat shock protein HSP 90 (rabbit reticulocyte lysate; luciferase refolding) | Rabbit reticulocyte lysate, luciferase refolding luminescence, 3 h;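 active means inhibition above the screen-wide mean plus 3 SD, computed separately per campaign, cut at about 16% in these data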;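 further: 0% = DMSO wells and 100% = 60 µM geldanamycin wells; inhibitors lower the luminescence because luciferase stays unfolded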
SMARCA2 conf: SMARCA2 (BRM) function activators, confirmation, cell-based, luminescence, triplicate. shares compounds with SMARCA2 act. MG213 cells, MMTV-luciferase with dexamethasone, overnight; MG213 cells expressing E1A, Rb sequestered; DMSO wells 0%, reference activator 100%. activation, % at 9.1 µM. 30% of 3,500 active. AID 652260, 2013;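 active means activation above its plate's cutoff, the mean activation of tested wells plus 3 SD, cut at about 7.9% in these data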
GAL4-VP16 Luc: GAL4-VP16 luciferase reporter activation, counter-screen for SMARCA2 (BRM) activator project, cell-based, pG5luc, luminescence, high throughput. HEK293 GAL4-VP16 pG5luc reporter; scaled: DMSO wells 0%, SAHA wells 100%. 41% of 3,500 active. shares compounds with SMARCA2 act. activation, % at 9.1 µM;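 active means activation above the solvent-only control well mean plus 3 SD, averaged across control plates, cut at about 5.2% in these data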
Numbers without * were called inactive; ! = not active in a repeat.

What do the screens show for `CC(=O)N1c2cc(S(=O)(=O)Nc3c(C)n(C)n(-c4ccccc4)c3=O)c(Br)cc2CC1C` (configuration not stated)?
SMARCA2 act: -3.6

How did COCC(=O)N[C@H]1C[C@@H]2O[C@H](CO)CC[C@@H]2O[C@@H]1CCc1ccc(-c2ccccc2)cc1 do in these assays?
SMARCA2 act: -4.0

Results for CC1=C[C@@H]2[C@H]3C(=O)N(Cc4ccccc4)C(=O)[C@H]3[C@@H]1[C@@H]1O[C@@]3(C(=O)N(C)c4ccccc43)C3=C(CCCC3=O)N21 ?
PG9 binder: 1.3; SMARCA2 act: 5.3

What do the screens show for `Cc1ccc2c(c1)N(CCCC(=O)N(C)Cc1ccc(F)cc1)C(=O)CO2`?
SMARCA2 act: -4.3

What do the screens show for `COc1ccccc1C(=O)n1nc(C)cc1C`?
HSF1 inhib: 0.3; PG9 binder: -2.6; GAA850 FXN act: 0.0; SMARCA2 act: -0.8; AI-2 QS mod: 12.8; HSP90 inh: -0.1

How did O=[N+]([O-])c1ccc2c(c1)-c1ccccc1C2=NO do in these assays?
PG9 binder: -1.4; GAA850 FXN act: -3.0; SMARCA2 act: -3.2

What do the screens show for `COC(=O)[C@]12C[C@H](CC(=O)NCCC(C)C)C(=O)N(Cc3ccc(Cl)cc3Cl)C1=C[C@H](C1CCCC1)O[C@@H]2C`?
SMARCA2 act: -2.8

Results for Cc1ccccc1CN1CCC(n2nccc2NC(=O)CCCc2ccccc2)CC1 ?
HSF1 inhib: -2.0; PG9 binder: -0.8; GAA850 FXN act: -0.9; SMARCA2 act: -2.4; AI-2 QS mod: 26.7; HSP90 inh: -4.5

What do the screens show for `Cc1cc(C)n(C(=O)c2ccc(C)o2)n1`?
HSF1 inhib: -9.9; PG9 binder: -1.2; GAA850 FXN act: 1.2; SMARCA2 act: 8.7*; AI-2 QS mod: -6.9; HSP90 inh: 7.2; SMARCA2 conf: -0.1; GAL4-VP16 Luc: 0.5

What do the screens show for `COC(=O)c1cc2c(c3c4ccccc4n(S(=O)(=O)c4ccccc4)c13)C(=O)N(Cc1ccc(N(C)C)cc1)C2`?
PG9 binder: -2.1; SMARCA2 act: 2.1

What do the screens show for `CCN(C)c1ccc(/C=N\n2nnnc2N)cc1`?
HSF1 inhib: -0.9; PG9 binder: -3.4; GAA850 FXN act: 0.7; SMARCA2 act: 12.3*; AI-2 QS mod: 14.5; HSP90 inh: 1.1; SMARCA2 conf: 7.6; GAL4-VP16 Luc: 14.9*

How did COc1ccc(-c2nc3c(s2)CN(S(C)(=O)=O)CC3)cc1OC do in these assays?
HSF1 inhib: -2.4; PG9 binder: 0.7; GAA850 FXN act: 3.4; SMARCA2 act: 6.2; AI-2 QS mod: 20.7; HSP90 inh: 0.6

What do the screens show for `COC(=O)CC[C@@H](/C=C/C(=O)OC(C)(C)C)Sc1ccc(C(C)(C)C)cc1`?
SMARCA2 act: -1.0

Results for CCCCC1=CC2=C(c3ccco3)C(=O)C(C)(OC(=O)c3ccc(OC)cc3)C(=O)C2=CN1Cc1ccc(OC)cc1 (configuration not stated) ?
HSF1 inhib: 0.5; AI-2 QS mod: 8.1

How did CC(=O)Nc1ccc(NC(=O)c2ccc(COc3ccccc3)cc2)cc1 do in these assays?
HSF1 inhib: -3.4; PG9 binder: -0.8; GAA850 FXN act: 3.1; SMARCA2 act: -2.7; HSP90 inh: 4.7

How did COc1ccc(-c2cnnn2-c2ccc(NC(=O)/C=C/c3ccc(OC)c(OC)c3)cc2)cc1 do in these assays?
HSF1 inhib: 3.2; PG9 binder: -1.1; GAA850 FXN act: 1.3; SMARCA2 act: -2.7; AI-2 QS mod: 9.6; HSP90 inh: 2.5

What do the screens show for `Cc1ccc(/C=C/C(=O)Nc2nccs2)o1`?
HSF1 inhib: 33.1; PG9 binder: -2.5; GAA850 FXN act: 3.3; SMARCA2 act: 10.8*; AI-2 QS mod: 23.8; HSP90 inh: 3.7; SMARCA2 conf: 8.4*; GAL4-VP16 Luc: 10.5*

How did Cn1cccc1CC(=O)NNC(=S)Nc1ccccc1Cl do in these assays?
HSF1 inhib: -8.8; PG9 binder: -3.1; GAA850 FXN act: 3.9; SMARCA2 act: 8.3*; AI-2 QS mod: -1.1; HSP90 inh: 0.9; SMARCA2 conf: -1.7; GAL4-VP16 Luc: 4.2

What do the screens show for `FC(F)(F)c1ccc(Cn2ccc3ccc(-c4ccc5ccn(Cc6ccc(C(F)(F)F)cc6)c5c4)cc32)cc1`?
SMARCA2 act: -2.1

Results for CCOC(=O)c1sc(N)c(C(=O)OCC)c1C ?
HSF1 inhib: 6.4; PG9 binder: -2.5; GAA850 FXN act: 4.0; SMARCA2 act: 22.5*; AI-2 QS mod: 13.4; HSP90 inh: -5.4; SMARCA2 conf: 6.8; GAL4-VP16 Luc: 7.5*

How did O=c1[nH]c2ccc(S(=O)(=O)Nc3ccc(-c4nnc5n4CCCCC5)cc3)cc2o1 do in these assays?
HSF1 inhib: 15.5; PG9 binder: -0.1; GAA850 FXN act: 0.4; SMARCA2 act: 12.1*; AI-2 QS mod: -1.0; HSP90 inh: -2.0; SMARCA2 conf: -1.6; GAL4-VP16 Luc: 0.7

What do the screens show for `COc1ccc(-n2nnnc2S(=O)(=O)Cc2ccc(C(=O)O)cc2)cc1`?
HSF1 inhib: 90.4; PG9 binder: 1.7; GAA850 FXN act: -7.2; SMARCA2 act: 13.3*; AI-2 QS mod: -49.4; HSP90 inh: 5.1; SMARCA2 conf: 15.2*; GAL4-VP16 Luc: 0.0

Results for CC(C)(C)N1NC(=O)Nc2ccccc2C1=O ?
HSF1 inhib: 1.1; PG9 binder: -1.9; GAA850 FXN act: -1.0; SMARCA2 act: 9.6*; AI-2 QS mod: 24.5; HSP90 inh: -1.2; SMARCA2 conf: -2.9; GAL4-VP16 Luc: 0.3

Results for CC(=O)c1sc(NC(=O)CCS(=O)(=O)c2ccccc2)nc1C ?
HSF1 inhib: 5.5; PG9 binder: -2.0; GAA850 FXN act: 5.3; SMARCA2 act: 11.2*; AI-2 QS mod: 20.9; HSP90 inh: -3.2; SMARCA2 conf: 7.8*; GAL4-VP16 Luc: 0.0
